The text below walks through data of PubChem BioAssay (NCATS).

The nature of experiment [1]: Quantitative High-Throughput drug screen in 47 multiple myeloma cell lines against the NCATS MIPE library collection: XG6_PLB cell viability assay (AID 1919865). Note: nearly all actives have a fitted effect of over 40% in size. In short, it runs like this:
(§1)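 Plated at 500 cells per well, myeloma lines received MIPE 4.0 compounds by pin tool. Following 48 h culture at 37 °C, CellTiter-Glo luminescence gave viability relative to DMSO and media-only controls.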

Experiment [2] is described as follows: Quantitative High-Throughput drug screen in 47 multiple myeloma cell lines against the NCATS MIPE library collection: XG1_PLB cell viability assay (AID 1919866). Note: nearly all actives have a fitted effect of over 35% in size. The essentials:
as §1

Experiment [3] can be described thus: Quantitative High-Throughput drug screen in 47 multiple myeloma cell lines against the NCATS MIPE library collection: UTMC2_PLB cell viability assay (AID 1919868). Note: nearly all actives have a fitted effect of over 55% in size. To be noted: CellTiter-Glo ATP luminescence, 48 h; viability (% of DMSO control): at 45.8 µM (top of the series) unless noted. The essentials: as §1
(Cellular ATP, detected with luciferase, serves as a proxy for viable cell number.)

The nature of experiment [4]: Quantitative High-Throughput drug screen in 47 multiple myeloma cell lines against the NCATS MIPE library collection: PE2_PLB cell viability assay (AID 1919869). Note: nearly all actives have a fitted effect of over 35% in size. In short, it runs like this:
as §1

The nature of experiment [5]: Quantitative High-Throughput drug screen in 47 multiple myeloma cell lines against the NCATS MIPE library collection: PCM6_Riken cell viability assay (AID 1919870). Note: nearly all actives have a fitted effect of over 30% in size. In short, it runs like this:
as §1

The nature of experiment [6]: Quantitative High-Throughput drug screen in 47 multiple myeloma cell lines against the NCATS MIPE library collection: KMS11_JCRBsus cell viability assay (AID 1919873). Note: nearly all actives have a fitted effect of over 50% in size. The essentials: as §1
Experiment [7] is described as follows: Quantitative High-Throughput drug screen in 47 multiple myeloma cell lines against the NCATS MIPE library collection: RPMI8226_ATCC cell viability assay (AID 1919871). Note: nearly all actives have a fitted effect of over 30% in size. The essentials:
as §1

Experiment [8] can be described thus: Quantitative High-Throughput drug screen in 47 multiple myeloma cell lines against the NCATS MIPE library collection: VP6_DJ cell viability assay (AID 1919867). Note: nearly all actives have a fitted effect of over 40% in size. The essentials: as §1
The nature of experiment [9]: Quantitative High-Throughput drug screen in 47 multiple myeloma cell lines against the NCATS MIPE library collection: KMS28BM_JCRB cell viability assay (AID 1919874). Note: nearly all actives have a fitted effect of over 35% in size. The essentials:
as §1

A short description of experiment [10]: Quantitative High-Throughput drug screen in 47 multiple myeloma cell lines against the NCATS MIPE library collection: OPM2_DSMZ cell viability assay (AID 1919872). Note: nearly all actives have a fitted effect of over 30% in size. The essentials: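 We plated 500 myeloma cells per well, pinned in MIPE 4.0 compounds, and incubated for 48 hours at 37C. ATP was then quantified with CellTiter-Glo, with DMSO and media-only wells defining 100% and 0%.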

Structures are written as SMILES. Results filed as inconclusive are left out. Active and inactive are the calls of the source. Calls come from the whole dose curve; as a rule, active = well fitted cell-killing curve with a large enough effect; inconclusive = small, poorly fitted or top-dose-only effect, or effect the other way; inactive = no such curve, though single readings can be large or run the other way.
Potency is the fitted concentration of half-maximal effect.

Take `Cc1cc(Nc2cc(NC(=O)c3c(Cl)cccc3Cl)ccn2)nc(N)n1`: the Potency in [1] is 4.69 µM (active); in experiment [2] it was 1180 nM (active); in experiment [3], 2.96 µM (active); in experiment [4] it was 2.96 µM (active); in experiment [5] it was 2.35 µM (active); in experiment [6] it was 372 nM (active).
As for `COC(=O)c1ccc2c(C(=Nc3ccc(N(C)C(=O)CN4CCN(C)CC4)cc3)c3ccccc3)c(O)[nH]c2c1`, the Potency is 0.0469 µM (active) in experiment [1]; 662 nM (active) in experiment [2]; 6.62 µM (active) in [3]; 10.5 µM (active) in experiment [4]; 2.96 µM (active) in experiment [5]; 3.72 µM (active) in experiment [7].
For `COc1cc2ncn(-c3cc(OCc4ccccc4C(F)(F)F)c(C(N)=O)s3)c2cc1OC`, the Potency is 1.66 µM (active) in experiment [1]; 209 nM (active) in [2]; 18.7 µM (active) in experiment [8]; 18.7 µM (active) in experiment [4]; 5.9 µM (active) in [5]; 5.26 µM (active) in experiment [7]. In addition, the values for the Potency in experiment [6] and in experiment [9] were 296 nM (active) and 0.526 µM (active), respectively.
Turning to `COc1cc2c(cc1-c1c(C)noc1C)ncc1[nH]c(=O)n([C@H](C)c3ccccn3)c12`, the Potency in [1] was 5.26 µM (active); in experiment [2], 5900 nM (active); in experiment [8], 0.833 µM (active); in experiment [4], 14.8 µM (active); in experiment [5], 6.62 µM (active); in experiment [7] it was 7.43 µM (active). In addition, the Potency in [6] was 264 nM (active); in experiment [9] it was 0.332 µM (active).
For `CNC(=O)c1ccc(N2C(=S)N(c3cnc(C#N)c(C(F)(F)F)c3)C(=O)C23CCC3)cc1F`, the Potency in [1] is 0.0935 µM (active); in [2], 264 nM (active); in [8] it was 1.05 µM (active); in experiment [4], 1.05 µM (active); in [5], 0.833 µM (active). For the same compound, the Potency result in experiment [10], in experiment [6] and in [9] was “inactive” in each case.
Take `CC(NCc1ccc2c(c1)nc(NC(=O)c1ccc(-c3cn[nH]c3)s1)n2CC(C)(C)O)C(C)(C)C` (stereo not drawn): the Potency in experiment [1] was 0.235 µM (active); in [2], 372 nM (active); in [3] it was 0.105 µM (active); in experiment [4] it was 0.296 µM (active); in experiment [5] it was 0.105 µM (active); in [7], 0.743 µM (active). Besides, the Potency is 1.05 µM (active) in experiment [10], 209 nM (active) in experiment [6] and 0.332 µM (active) in experiment [9].
Take `O=C(C=Cc1c(C(=O)O)[nH]c2cc(Cl)cc(Cl)c12)Nc1ccccc1`: the Potency entry in experiment [1], in experiment [2], in experiment [8], in experiment [5], in experiment [7] and in experiment [10] was “inactive” in each case. In addition, the Potency result in experiment [9] is “inactive”.
`O=C(Nc1nc2cccc(-c3ccc(CN4CCS(=O)(=O)CC4)cc3)n2n1)C1CC1`: the Potency in experiment [1] is 16.6 µM (active); in [2] it was 14800 nM (active); in [8] it was 18.7 µM (active); in [4], 16.6 µM (active); in experiment [5], 16.6 µM (active); in experiment [7] it was 18.7 µM (active). Moreover, the Potency in experiment [9] is 14.8 µM (active).
Take `CC1(C)O[C@@H]2C[C@@H]3[C@H]4C[C@@H](F)C5=CC(=O)C=C[C@]5(C)[C@@]4(F)[C@@H](O)C[C@]3(C)[C@]2(C(=O)CO)O1`: the Potency entry in experiment [1], in experiment [2], in experiment [8] and in [10] was “inactive” each time. Further, the Potency is 1.18 µM (active) in experiment [4], 0.0083 µM (active) in [7] and 4.2 nM (active) in experiment [6].
Turning to `NC(=O)Nc1cc(-c2cccc(F)c2)sc1C(=O)N[C@H]1CCCNC1`, the Potency in experiment [1] was 0.0833 µM (active); in experiment [2], 187 nM (active); in experiment [8], 0.166 µM (active); in experiment [4], 0.469 µM (active); in experiment [5], 4.69 µM (active); in [10], 2.64 µM (active). Further, the Potency in [6] is 526 nM (active); in experiment [9], 1.87 µM (active).
Consider `C=C1C(=CC=C2CCCC3(C)[C@@H]([C@H](C)C=CC=CC(O)(CC)CC)CC[C@@H]23)C[C@@H](O)C[C@@H]1O` (stereo partly drawn), for which the Potency is 18.7 µM (active) in [1]; 20900 nM (active) in experiment [2]; 10.5 µM (active) in experiment [8]; 23.5 µM (active) in experiment [4]; 33.2 µM (active) in [5]; 26.4 µM (active) in experiment [7]. In addition, the Potency in experiment [6] was 23500 nM (active); in [9], 20.9 µM (active).
Consider `COc1ccc(-n2nc(C(N)=O)c3c2C(=O)N(c2ccc(N4CCCCC4=O)cc2)CC3)cc1`, for which the Potency result in experiment [1], in [2], in experiment [3], in [4], in experiment [5] and in experiment [7] was “inactive” in each case. Besides, the Potency result in [10], in experiment [6] and in experiment [9] was “inactive” each time.
On to `COc1ccc(F)c(F)c1C(=O)c1cnc(NC2CCN(S(C)(=O)=O)CC2)nc1N`, for which the Potency in experiment [1] is 1.05 µM (active); in experiment [2] it was 1660 nM (active); in experiment [3], 2.35 µM (active); in experiment [4] it was 2.09 µM (active); in experiment [5], 0.743 µM (active); in experiment [7], 2.96 µM (active). The Potency in experiment [10] is 3.32 µM (active); in experiment [6] it was 1480 nM (active); in experiment [9] it was 3.32 µM (active).
As for `CNC(=O)c1cc(Oc2ccc(NC(=O)Nc3cc(C(C)(C)C)nn3-c3ccc4ncccc4c3)c(F)c2)ccn1`, the Potency in experiment [1] was 7.43 µM (active); in experiment [2], 7430 nM (active); in experiment [8], 4.69 µM (active); in [4], 5.26 µM (active); in experiment [5], 2.64 µM (active); in experiment [7], 16.6 µM (active). The Potency in [10] is 18.7 µM (active); in experiment [9] it was 9.35 µM (active).
For the compound `COc1cc(-c2nn(C3CCC(N4CCN(C(C)=O)CC4)CC3)c3ncnc(N)c23)ccc1NC(=O)c1cc2ccccc2n1C` (stereo not drawn), the Potency in experiment [1] is 1.66 µM (active); in experiment [2], 332 nM (active); in experiment [8], 6.62 µM (active); in experiment [4] it was 2.96 µM (active); in experiment [7] it was 18.7 µM (active); in [9] it was 3.32 µM (active).
Turning to `CC(C)c1ccc(Cn2ccc3c4c(N)nc(NC5CC5)nc4ccc32)cc1`, the Potency was 5.26 µM (active) in experiment [1]; 743 nM (active) in experiment [2]; 1.87 µM (active) in [3]; 2.35 µM (active) in [4]; 5.9 µM (active) in [5]; 14.8 µM (active) in experiment [7]. Also, the results for the Potency in [10], in experiment [6] and in [9] were 6.62 µM (active), 1050 nM (active) and 1.66 µM (active), respectively.
